Screens as filed in PubChem.
Shown is part of a subset that was picked to be rich in hits.
Cycloheximide cs = affects cycloheximide protein synthesis inhibition readout, counter-screen. cell reporter, cycloheximide protein synthesis inhibition counterscreen. AID 2314. 12% of 300,000 active. max response, %; in the data active = max response mostly above about 13%, no sharp cut-off; inactive = mostly below about 14%; note: read at 38.3 µM for the half of the compounds with a filed dose; 0% is about no effect
Giardia FBPA inh = Giardia lamblia aldolase inhibition; A8B2U2; purified Giardia FBPA; Potency, µM (doses to about 59.6 µM), for inactives: at the top dose activity, negative = inhibition, most hits filed as inhibitors; 0.71% of 290,000 active; AID 2451; note: potency is the fitted concentration of half-maximal effect; % is set by controls: 0 for no effect and ±100 for the full control effect; nearly all actives have a fitted effect of over 55% in size
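40 nM FBPA preincubated 10 min at RT with compound (up to 57.5 uM final), then substrate plus GAPDH/TPI/NAD/arsenate coupling and diaphorase/resazurin added. Fluorescence read after 20 min at RT, 525/598 nm.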
Tb PYK inh = T. brucei pyruvate kinase inhibition | TbPYK enzyme, Kinase-Glo Plus ATP luminescence, 45 min | Potency, µM (top dose mostly 76.8 µM), inactives show at the top dose activity, negative = inhibition, actives largely listed as inhibitors | Q57TT1 | 0.12% of 410,000 active; note: potency is the fitted concentration of half-maximal effect; % is set by controls: 0 for no effect and ±100 for the full control effect; nearly all actives have a fitted effect of over 50% in size
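ADP (130 uM final) triggers the TbPYK reaction after compound addition; incubation is 45 min at room temperature. Kinase-Glo Plus is then added and luminescence imaged. Normalized data are fitted to concentration-effect curves.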
Shiga toxin inh = blocks Shiga toxin action in Vero cells. Vero cells, Shiga toxin protein synthesis inhibition reporter. inhibition, % at 38.7 µM. 9.2% of 290,000 active. AID 2315; in the data active = inhibition mostly above about 28%, no sharp cut-off; inactive = mostly below about 43%; note: 0% is about no effect
LmPK inhibitor = inhibitors of Leishmania mexicana pyruvate kinase. purified LmPK, Kinase-Glo ATP luminescence, 1 h. 0.37% of 290,000 active. AID 1721. Potency, µM (titrated, usually from 57.5 µM), inactives show at the highest dose activity change, negative = inhibition, usual class: inhibitors; note: potency is the fitted concentration of half-maximal effect; % is set by controls: 0 for no effect and ±100 for the full control effect
Target sequence (Q27686 whole entry, looked up): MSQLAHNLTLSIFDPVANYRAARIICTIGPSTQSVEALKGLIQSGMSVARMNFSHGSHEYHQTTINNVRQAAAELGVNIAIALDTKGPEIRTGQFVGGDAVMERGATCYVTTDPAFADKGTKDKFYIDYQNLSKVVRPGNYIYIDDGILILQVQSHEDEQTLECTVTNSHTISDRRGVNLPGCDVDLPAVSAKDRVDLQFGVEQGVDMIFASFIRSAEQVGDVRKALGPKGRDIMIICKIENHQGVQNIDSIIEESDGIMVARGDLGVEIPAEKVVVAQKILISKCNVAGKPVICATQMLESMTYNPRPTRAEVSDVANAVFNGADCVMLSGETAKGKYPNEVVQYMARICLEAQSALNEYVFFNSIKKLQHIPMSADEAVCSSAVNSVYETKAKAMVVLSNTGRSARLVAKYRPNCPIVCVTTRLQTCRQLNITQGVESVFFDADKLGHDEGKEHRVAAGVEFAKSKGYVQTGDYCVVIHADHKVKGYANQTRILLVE
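Pyruvate kinase activity monitored as ATP production (luciferase luminescence). Conditions: 0.1 nM enzyme, 0.5 mM PEP, 0.1 mM ADP, 1 h, RT; normalized against uninhibited and no-enzyme wells.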
RE007 growth inh = less growth of the S. pombe RE007 Vpr strain; S. pombe RE007 Vpr strain, BacTiter-Glo ATP luminescence, 24 h; Potency, µM (top dose mostly 92.2 µM), for inactives: at the top dose activity change, negative = less growth, most hits filed as inhibitors; 0.21% of 360,000 active; active = well fitted falling curve with a large enough effect; inconclusive = small, poorly fitted or top-dose-only effect; inactive = no such curve, though single readings can be large or run the other way; note: potency is the fitted concentration of half-maximal effect; % is set by controls: 0 for no effect and ±100 for the full control effect; nearly all actives have a fitted effect of over 50% in size
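Fission yeast RE007 carrying one integrated HIV-1 vpr copy, seeded at OD 0.01 in PMG+AL medium with 23 nL pinned compound. Grown 24 h at 30 degrees; viability read by BacTiter-Glo luminescence after 5 min.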
* marks the source's active call; other numbers are inactive results; ? = inconclusive; nt = no result shown; + = active, no number; [ ] = another dose, or the depositor's remark. Unless noted, calls come from the whole dose curve; as a rule, active = well fitted curve in the direction sought with a large enough effect; inconclusive = small, poorly fitted or top-dose-only effect, or another doubt; inactive = no such curve, though single readings can be large; an effect the other way counts as inactive or inconclusive.

SMILES	Cycloheximide cs	Giardia FBPA inh	Tb PYK inh	Shiga toxin inh	LmPK inhibitor	RE007 growth inh
O=P(O)(O)OP(=O)(O)OP(=O)(O)O	nt	nt	10%	nt	nt	nt
CCC(Sc1nc2ccccc2c2nc(CCn3c(C)nc4ccccc43)nn12)C(=O)Nc1ccc(F)cc1 (centres undefined)	nt	nt	1%	nt	nt	nt
O=[N+]([O-])c1ccc(N=Nc2ncc[nH]2)cc1	16*	?	0%	45	-11%	-24%
O=C(Cc1ccccc1[N+](=O)[O-])OCN1C(=O)c2ccccc2C1=O	18*	nt	-11%	30	-9%	-3%
COc1ccc(OCc2cccc(C(=O)Nc3ccc(CN4CCCCC4)cc3)c2)cc1	127*	4%	3%	+	1%	-10%
Cc1nc2ccc(NC(=O)NCCCO)cc2s1	16*	0%	0%	49*	-4%	10%
COc1ccc(/C=C2/SC(=O)N(CCNC(=O)C3CCCN3C(=O)c3cccs3)C2=O)cc1 (centres undefined)	32*	0%	-4%	63*	1%	0%
CCCCNC(=O)C1CC(c2cccc(F)c2)=NO1 (centres undefined)	33*	8%	2%	58*	-6%	0%
O=C(CCl)NCc1cc(-c2ccc(Cl)cc2)no1	16*	4%	4%	29	1%	8%
C=C1CC(C(=O)N/N=C/c2ccccc2)C1	40*	-2%	0%	41*	-6%	-4%
COc1ccc(-c2csc(NC(=O)c3ccc(S(C)(=O)=O)cc3)n2)cc1	33*	-1%	1%	72*	1%	-2%
CCc1ccc(NC(=O)C2CCCN(S(=O)(=O)c3cccc4nsnc34)C2)cc1 (centres undefined)	nt	nt	-4%	nt	nt	nt
O=C(N/N=C\c1ccc2c(c1)OCO2)c1cncc(Br)c1	23*	-7%	0%	60*	-3%	2%
CCOC(=O)c1c(S(=O)(=O)N2CCCC(C(=O)NCc3ccccc3OC)C2)c(C)n(C)c1C (centres undefined)	nt	nt	0%	nt	nt	nt
CCOc1ccccc1Oc1coc2cc(OC(=O)N(C)C)ccc2c1=O	36*	2%	-7%	55*	-4%	-3%
O=C(CCC(=O)N1CC2CCCN2c2ccccc21)NCc1ccc(F)cc1 (centres undefined)	nt	nt	-2%	nt	nt	nt
CCc1ccc(OCC(=O)O/N=C(\N)Cc2ccc([N+](=O)[O-])cc2)cc1	6	0%	-2%	-2	-2%	-19%
CC1C/C(=C/c2cccn2C)C(=O)/C(=C/c2cccn2C)C1 (centres undefined)	29*	-26%	0%	49*	1%	?
Cc1cccc(NC(=O)CSc2nc3c(sc4ccccc43)c(=O)n2CCCC(=O)NC2CCCC2)c1	nt	nt	1%	nt	nt	nt
CCc1ccc2c(CN3CCC(C(=O)OC)CC3)cc(=O)oc2c1	16*	10%	-8%	21	-4%	6%
N#Cc1nc(-c2cccs2)oc1N1CCN(Cc2ccccc2)CC1	16*	3%	2%	22	-13%	4%
COc1cccc(OCCSc2nnc3sc4ccccc4n23)c1	40*	16µM*	5%	21*	4%	16%
O=C(/C=C/c1cccs1)c1cc(Cl)ccc1O	7	-3%	-1%	4	-5%	-21%
CC(C)N1CC(COc2ccc(Br)cc2)OC1=O (centres undefined)	11	-6%	0%	3	0%	15%
CC1CCCN(c2ccc(C(=O)NCc3cccs3)cn2)C1 (centres undefined)	45*	-8%	1%	+	-4%	5%
SMILES	Cycloheximide cs	Giardia FBPA inh	Tb PYK inh	Shiga toxin inh	LmPK inhibitor	RE007 growth inh
CCC(=O)n1nc(-c2ccc(OC)cc2)nc1NCc1cccs1	-4	-7%	2%	5	7%	-7%
CCCNC(=O)C(=O)NCCC1=CCCCC1	15	4%	4%	15	-6%	-1%
CCCNC(=O)[C@H](Cc1c[nH]c2ccccc12)NC(=O)c1ccccc1Cl	25*	-4%	2%	9	-3%	6%
COc1ccc(OC)c(/C=C/C(=O)Nc2ccc3c(c2)CCC3)c1	-3	-2%	-5%	-8	-2%	-4%
CN1C(=O)c2c(sc3c2CCCC3)NC1c1ccccc1O (centres undefined)	19*	?	nt	49*	1%	nt
O=C(CSc1nc2ccc(Cl)cc2[nH]1)NCCc1ccccc1	-6	-24%	2%	-2	4%	-3%
Cn1c(SCCOc2ccccc2F)nc2ccccc2c1=O	16	-1%	5%	30	5%	19%
Cn1c(Cl)c(C(=O)Nc2ccccc2)c2ccccc21	23*	-3%	-5%	41*	-1%	-3%
